Experimental data reported in ChEMBL document CHEMBL1961873, “Compounds: GSK PKIS; Assays: Nanosyn kinase panel” (2012).

What was measured:
[1] = target: Serine/threonine-protein kinase MARK2 (Homo sapiens) (UniProt Q7KZI7); settings: at 1 µM
[2] = target: PAS domain-containing serine/threonine-protein kinase (Homo sapiens) (UniProt Q96RG2); settings: at 0.1 µM
[3] = target: PAS domain-containing serine/threonine-protein kinase (Homo sapiens) (UniProt Q96RG2); settings: at 1 µM
[4] = target: Phosphorylase b kinase gamma catalytic chain, skeletal muscle/heart isoform (Homo sapiens) (UniProt Q16816); settings: at 0.1 µM
Phosphorylase b kinase gamma catalytic chain, skeletal muscle/heart isoform (Homo sapiens), sequence (Q16816 whole entry, looked up, canonical isoform): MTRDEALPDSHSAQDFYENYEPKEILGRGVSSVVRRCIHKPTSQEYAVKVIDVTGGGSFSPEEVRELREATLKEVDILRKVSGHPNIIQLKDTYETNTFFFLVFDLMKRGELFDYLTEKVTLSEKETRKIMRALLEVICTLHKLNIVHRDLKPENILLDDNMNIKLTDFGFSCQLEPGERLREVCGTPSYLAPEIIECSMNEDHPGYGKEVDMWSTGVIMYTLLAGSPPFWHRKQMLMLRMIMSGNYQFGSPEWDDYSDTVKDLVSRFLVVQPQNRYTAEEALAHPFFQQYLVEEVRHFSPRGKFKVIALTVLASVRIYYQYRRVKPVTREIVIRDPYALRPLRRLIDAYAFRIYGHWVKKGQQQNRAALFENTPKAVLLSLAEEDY

[5] = target: Phosphorylase b kinase gamma catalytic chain, skeletal muscle/heart isoform (Homo sapiens) (UniProt Q16816); settings: at 1 µM
[6] = target: T1, Phosphorylase b kinase gamma catalytic chain, liver/testis isoform (Homo sapiens) (UniProt P15735); settings: at 0.1 µM
T1 sequence (whole entry): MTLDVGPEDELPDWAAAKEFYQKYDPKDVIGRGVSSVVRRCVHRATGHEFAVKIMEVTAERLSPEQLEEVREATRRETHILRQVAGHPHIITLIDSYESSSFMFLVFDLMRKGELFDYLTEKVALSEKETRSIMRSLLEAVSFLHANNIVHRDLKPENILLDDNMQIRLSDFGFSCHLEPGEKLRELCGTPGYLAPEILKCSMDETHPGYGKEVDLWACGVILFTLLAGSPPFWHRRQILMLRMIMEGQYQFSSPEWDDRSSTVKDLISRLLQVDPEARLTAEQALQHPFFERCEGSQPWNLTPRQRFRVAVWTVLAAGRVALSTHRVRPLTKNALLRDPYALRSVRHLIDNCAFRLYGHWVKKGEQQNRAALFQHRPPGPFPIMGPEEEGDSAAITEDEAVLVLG

[7] = target: T1, Phosphorylase b kinase gamma catalytic chain, liver/testis isoform (Homo sapiens); settings: at 1 µM
[8] = target: Serine/threonine-protein kinase pim-1 (Homo sapiens) (UniProt P11309); settings: at 0.1 µM
Serine/threonine-protein kinase pim-1 (Homo sapiens), sequence (P11309 whole entry, looked up): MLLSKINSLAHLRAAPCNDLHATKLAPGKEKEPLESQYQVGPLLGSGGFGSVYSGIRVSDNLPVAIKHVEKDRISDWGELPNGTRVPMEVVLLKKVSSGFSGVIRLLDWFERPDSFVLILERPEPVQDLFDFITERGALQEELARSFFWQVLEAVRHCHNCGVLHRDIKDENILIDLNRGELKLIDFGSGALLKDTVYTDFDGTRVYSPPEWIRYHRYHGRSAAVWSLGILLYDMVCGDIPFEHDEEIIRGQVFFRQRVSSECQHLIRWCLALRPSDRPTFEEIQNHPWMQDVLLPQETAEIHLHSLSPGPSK

[9] = target: Serine/threonine-protein kinase pim-1 (Homo sapiens) (UniProt P11309); settings: at 1 µM
[10] = target: Serine/threonine-protein kinase pim-2 (Homo sapiens) (UniProt Q9P1W9); settings: at 0.1 µM
Serine/threonine-protein kinase pim-2 (Homo sapiens), sequence (Q9P1W9 whole entry, looked up): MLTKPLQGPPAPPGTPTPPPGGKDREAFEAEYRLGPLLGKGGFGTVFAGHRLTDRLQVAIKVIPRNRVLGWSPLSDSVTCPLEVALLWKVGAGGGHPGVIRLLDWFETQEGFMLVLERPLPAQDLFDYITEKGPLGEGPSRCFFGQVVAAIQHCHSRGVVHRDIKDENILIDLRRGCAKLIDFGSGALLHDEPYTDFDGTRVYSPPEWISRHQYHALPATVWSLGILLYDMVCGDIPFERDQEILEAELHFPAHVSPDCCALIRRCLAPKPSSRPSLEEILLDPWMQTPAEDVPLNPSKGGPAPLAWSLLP

[11] = target: Serine/threonine-protein kinase pim-2 (Homo sapiens) (UniProt Q9P1W9); settings: at 1 µM
[12] = target: Serine/threonine-protein kinase pim-3 (Homo sapiens) (UniProt Q86V86); settings: at 0.1 µM
[13] = target: Serine/threonine-protein kinase pim-3 (Homo sapiens) (UniProt Q86V86); settings: at 1 µM
[14] = target: T2, MAP kinase-activated protein kinase 5 (Homo sapiens) (UniProt Q8IW41); settings: at 0.1 µM
T2 sequence (whole entry): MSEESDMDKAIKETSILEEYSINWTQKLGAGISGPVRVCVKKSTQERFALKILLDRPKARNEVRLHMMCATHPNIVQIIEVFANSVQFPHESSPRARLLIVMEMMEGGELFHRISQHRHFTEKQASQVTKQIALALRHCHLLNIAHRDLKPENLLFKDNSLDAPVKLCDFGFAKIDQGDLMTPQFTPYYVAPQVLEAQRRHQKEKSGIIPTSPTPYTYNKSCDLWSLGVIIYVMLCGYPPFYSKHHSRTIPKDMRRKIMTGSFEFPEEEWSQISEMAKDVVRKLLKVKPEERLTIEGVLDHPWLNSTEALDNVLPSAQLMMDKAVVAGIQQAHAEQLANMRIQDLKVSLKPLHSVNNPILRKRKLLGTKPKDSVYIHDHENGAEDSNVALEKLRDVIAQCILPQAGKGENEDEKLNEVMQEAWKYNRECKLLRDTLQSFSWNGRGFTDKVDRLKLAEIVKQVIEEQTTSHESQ

[15] = target: T2, MAP kinase-activated protein kinase 5 (Homo sapiens); settings: at 1 µM
[16] = target: Serine/threonine-protein kinase SIK1 (Homo sapiens) (UniProt P57059); settings: at 0.1 µM
Serine/threonine-protein kinase SIK1 (Homo sapiens), sequence (P57059 whole entry): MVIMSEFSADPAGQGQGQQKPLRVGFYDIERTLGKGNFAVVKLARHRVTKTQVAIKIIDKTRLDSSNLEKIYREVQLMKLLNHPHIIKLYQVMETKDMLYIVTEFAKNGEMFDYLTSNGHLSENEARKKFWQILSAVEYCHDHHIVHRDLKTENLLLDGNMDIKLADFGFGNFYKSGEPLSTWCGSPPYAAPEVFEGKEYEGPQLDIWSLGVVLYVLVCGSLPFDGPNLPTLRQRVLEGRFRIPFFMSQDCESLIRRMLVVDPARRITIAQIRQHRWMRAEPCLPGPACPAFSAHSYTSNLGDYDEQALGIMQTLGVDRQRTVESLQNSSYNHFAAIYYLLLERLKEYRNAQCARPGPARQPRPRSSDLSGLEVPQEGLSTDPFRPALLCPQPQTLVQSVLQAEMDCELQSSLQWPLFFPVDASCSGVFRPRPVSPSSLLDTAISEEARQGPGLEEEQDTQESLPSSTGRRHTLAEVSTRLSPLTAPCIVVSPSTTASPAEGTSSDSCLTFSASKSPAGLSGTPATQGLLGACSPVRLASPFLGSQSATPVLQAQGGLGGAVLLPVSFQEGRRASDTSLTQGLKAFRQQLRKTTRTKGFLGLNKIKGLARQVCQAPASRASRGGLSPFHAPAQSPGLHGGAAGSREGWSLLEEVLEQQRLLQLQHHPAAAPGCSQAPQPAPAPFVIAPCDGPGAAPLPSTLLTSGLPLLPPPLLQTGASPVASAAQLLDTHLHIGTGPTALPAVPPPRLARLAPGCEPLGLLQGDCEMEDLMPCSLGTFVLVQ

[17] = target: Serine/threonine-protein kinase SIK1 (Homo sapiens) (UniProt P57059); settings: at 1 µM
[18] = target: Serine/threonine-protein kinase SIK2 (Homo sapiens) (UniProt Q9H0K1); settings: at 0.1 µM
Serine/threonine-protein kinase SIK2 (Homo sapiens), sequence (Q9H0K1 whole entry, looked up): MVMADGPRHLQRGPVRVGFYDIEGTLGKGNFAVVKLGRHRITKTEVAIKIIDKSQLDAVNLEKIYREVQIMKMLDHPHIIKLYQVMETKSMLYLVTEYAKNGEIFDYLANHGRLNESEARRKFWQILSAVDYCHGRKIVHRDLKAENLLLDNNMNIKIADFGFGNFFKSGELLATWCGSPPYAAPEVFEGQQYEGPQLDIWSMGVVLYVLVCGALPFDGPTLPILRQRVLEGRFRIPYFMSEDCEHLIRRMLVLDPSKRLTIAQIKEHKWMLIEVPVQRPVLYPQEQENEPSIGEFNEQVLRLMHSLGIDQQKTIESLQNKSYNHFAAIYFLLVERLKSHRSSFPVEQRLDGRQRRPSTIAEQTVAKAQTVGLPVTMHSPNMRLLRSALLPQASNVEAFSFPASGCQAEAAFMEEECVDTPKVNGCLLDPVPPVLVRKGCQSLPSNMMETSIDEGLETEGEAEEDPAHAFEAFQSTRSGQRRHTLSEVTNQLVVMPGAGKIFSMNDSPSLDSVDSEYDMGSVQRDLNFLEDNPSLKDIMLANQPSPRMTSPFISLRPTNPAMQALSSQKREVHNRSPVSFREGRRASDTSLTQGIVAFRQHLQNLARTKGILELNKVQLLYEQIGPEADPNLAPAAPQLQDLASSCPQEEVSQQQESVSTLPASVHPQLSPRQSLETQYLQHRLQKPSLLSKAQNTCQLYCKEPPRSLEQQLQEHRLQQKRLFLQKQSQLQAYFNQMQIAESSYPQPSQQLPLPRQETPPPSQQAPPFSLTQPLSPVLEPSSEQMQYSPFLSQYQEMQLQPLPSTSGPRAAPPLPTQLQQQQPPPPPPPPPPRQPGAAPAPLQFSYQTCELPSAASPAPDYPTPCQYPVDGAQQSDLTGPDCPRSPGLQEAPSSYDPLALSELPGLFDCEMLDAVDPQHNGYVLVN

[19] = target: Serine/threonine-protein kinase SIK2 (Homo sapiens) (UniProt Q9H0K1); settings: at 1 µM
[20] = target: T3, Serine/threonine-protein kinase TBK1 (Homo sapiens) (UniProt Q9UHD2); settings: at 0.1 µM;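 note: values are the mean TBK1 inhibition, taken from the GSK PKIS screening data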
T3 sequence (whole entry): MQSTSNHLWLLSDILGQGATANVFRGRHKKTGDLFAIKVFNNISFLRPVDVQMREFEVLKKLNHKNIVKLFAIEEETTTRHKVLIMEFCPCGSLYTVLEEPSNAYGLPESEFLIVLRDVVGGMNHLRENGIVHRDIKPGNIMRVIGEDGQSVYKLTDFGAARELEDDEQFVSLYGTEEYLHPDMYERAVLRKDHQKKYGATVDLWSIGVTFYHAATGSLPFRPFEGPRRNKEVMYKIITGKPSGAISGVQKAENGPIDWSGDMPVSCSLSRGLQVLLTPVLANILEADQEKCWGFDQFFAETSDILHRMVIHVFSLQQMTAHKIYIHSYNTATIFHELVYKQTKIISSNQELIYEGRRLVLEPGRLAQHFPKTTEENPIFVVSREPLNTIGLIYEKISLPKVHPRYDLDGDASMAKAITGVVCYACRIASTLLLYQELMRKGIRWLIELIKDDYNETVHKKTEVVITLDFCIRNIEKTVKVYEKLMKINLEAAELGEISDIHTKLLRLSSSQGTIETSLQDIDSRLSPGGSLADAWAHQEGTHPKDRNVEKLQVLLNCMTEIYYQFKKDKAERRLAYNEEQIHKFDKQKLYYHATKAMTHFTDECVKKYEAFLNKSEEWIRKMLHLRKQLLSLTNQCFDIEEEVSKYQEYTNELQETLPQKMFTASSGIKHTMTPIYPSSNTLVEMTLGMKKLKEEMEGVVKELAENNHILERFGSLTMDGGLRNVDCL

PAS domain-containing serine/threonine-protein kinase (Homo sapiens), sequence (Q96RG2 whole entry, the tested form may be a part, canonical isoform): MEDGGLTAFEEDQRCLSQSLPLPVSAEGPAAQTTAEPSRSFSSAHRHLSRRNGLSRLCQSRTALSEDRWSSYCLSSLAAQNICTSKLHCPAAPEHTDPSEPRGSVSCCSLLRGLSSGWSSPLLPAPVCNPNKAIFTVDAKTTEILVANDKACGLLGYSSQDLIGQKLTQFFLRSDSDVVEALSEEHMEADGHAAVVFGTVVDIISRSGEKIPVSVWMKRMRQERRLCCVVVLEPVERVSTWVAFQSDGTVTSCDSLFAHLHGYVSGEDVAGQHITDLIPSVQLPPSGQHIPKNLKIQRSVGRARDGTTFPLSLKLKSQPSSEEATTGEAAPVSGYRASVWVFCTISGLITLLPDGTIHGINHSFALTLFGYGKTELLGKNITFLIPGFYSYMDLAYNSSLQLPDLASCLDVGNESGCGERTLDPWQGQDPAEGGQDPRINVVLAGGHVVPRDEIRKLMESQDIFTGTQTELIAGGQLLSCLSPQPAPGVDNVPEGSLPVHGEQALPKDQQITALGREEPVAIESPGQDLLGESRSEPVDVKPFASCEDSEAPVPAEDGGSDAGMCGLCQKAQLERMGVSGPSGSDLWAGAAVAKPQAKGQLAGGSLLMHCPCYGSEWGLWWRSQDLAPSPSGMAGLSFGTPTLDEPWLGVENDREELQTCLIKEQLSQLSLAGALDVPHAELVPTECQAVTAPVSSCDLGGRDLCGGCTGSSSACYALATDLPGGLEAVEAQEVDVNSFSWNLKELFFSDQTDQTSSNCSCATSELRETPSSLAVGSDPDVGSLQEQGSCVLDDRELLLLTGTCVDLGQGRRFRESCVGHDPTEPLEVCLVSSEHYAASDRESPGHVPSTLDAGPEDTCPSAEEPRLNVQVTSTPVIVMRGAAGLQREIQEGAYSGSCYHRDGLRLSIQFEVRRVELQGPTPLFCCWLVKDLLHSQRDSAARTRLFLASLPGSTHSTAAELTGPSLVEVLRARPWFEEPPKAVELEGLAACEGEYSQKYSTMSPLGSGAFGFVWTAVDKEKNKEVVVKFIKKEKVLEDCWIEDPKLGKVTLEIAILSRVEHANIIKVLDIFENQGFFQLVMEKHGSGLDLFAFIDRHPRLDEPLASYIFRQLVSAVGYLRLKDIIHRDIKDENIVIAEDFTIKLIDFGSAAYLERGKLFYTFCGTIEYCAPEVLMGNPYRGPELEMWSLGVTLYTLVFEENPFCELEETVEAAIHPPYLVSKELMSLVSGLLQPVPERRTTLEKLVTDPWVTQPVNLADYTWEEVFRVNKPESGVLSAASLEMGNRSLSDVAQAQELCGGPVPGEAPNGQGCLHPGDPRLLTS
Serine/threonine-protein kinase MARK2 (Homo sapiens), sequence (Q7KZI7 whole entry, the tested form may be a part): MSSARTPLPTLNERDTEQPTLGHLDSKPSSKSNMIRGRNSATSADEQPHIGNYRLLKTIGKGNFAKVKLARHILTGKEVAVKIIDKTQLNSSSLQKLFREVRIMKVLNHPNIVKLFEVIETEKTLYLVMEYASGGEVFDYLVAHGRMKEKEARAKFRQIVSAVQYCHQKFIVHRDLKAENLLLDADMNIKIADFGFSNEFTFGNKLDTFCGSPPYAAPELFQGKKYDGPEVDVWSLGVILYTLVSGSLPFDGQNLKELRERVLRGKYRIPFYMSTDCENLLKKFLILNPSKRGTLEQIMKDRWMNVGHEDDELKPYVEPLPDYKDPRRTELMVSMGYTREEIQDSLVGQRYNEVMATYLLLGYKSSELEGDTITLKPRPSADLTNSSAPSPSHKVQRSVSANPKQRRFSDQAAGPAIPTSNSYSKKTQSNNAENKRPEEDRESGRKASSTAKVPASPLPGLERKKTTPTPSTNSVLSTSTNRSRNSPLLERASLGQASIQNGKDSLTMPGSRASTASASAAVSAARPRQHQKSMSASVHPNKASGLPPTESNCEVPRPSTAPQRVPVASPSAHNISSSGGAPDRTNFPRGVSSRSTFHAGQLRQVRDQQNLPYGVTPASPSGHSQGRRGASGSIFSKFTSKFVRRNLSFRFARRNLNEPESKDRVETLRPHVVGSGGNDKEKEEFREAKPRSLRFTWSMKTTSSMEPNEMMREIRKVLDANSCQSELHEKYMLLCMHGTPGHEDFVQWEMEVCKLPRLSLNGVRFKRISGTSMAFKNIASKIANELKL

SMILES	inhibition [1] [%]	inhibition [2] [%]	inhibition [3] [%]	inhibition [4] [%]	inhibition [5] [%]	inhibition [6] [%]	inhibition [7] [%]	inhibition [8] [%]	inhibition [9] [%]	inhibition [10] [%]	inhibition [11] [%]	inhibition [12] [%]	inhibition [13] [%]	inhibition [14] [%]	inhibition [15] [%]	inhibition [16] [%]	inhibition [17] [%]	inhibition [18] [%]	inhibition [19] [%]	inhibition [20] [%]
Fc1cccc(COc2ccc(Nc3ncnc4cc(-c5ccc[nH]5)sc34)cc2Cl)c1	2.66	-0.58	-0.43	3.19	3.62	2.24	2.18	-0.5	1.01	-3.43	-2.72	-0.5	1.49	0.74	0.9	3.04	8.63	3.89	7.67	2.35
CCn1c(-c2nonc2N)nc2c(N3CCCC3)nccc21	3.46	-0.88	-1.38	3.74	-1.02	-3.65	-3.95	0.8	1.03	-0.33	0.29	-0.84	1	-0.99	-0.15	-7.25	-2.47	-7.08	-6.02	-0.24
CC(=O)Nc1cccc(C#Cc2cncnc2Nc2ccc(OCc3cccc(F)c3)c(Cl)c2)n1	-0.36	1.79	6.21	1.84	3.66	0.59	6.86	1.5	0.89	0.58	-0.75	5.22	9.04	0.35	2.24	-2.62	-1.96	-4.28	-0.46	1.99
O=C1NC(=O)C(N2CCc3ccccc32)=C1c1ccc(Cl)cc1	2.02	0.1	-1.5	3.36	5.29	4.72	2.26	0.92	1.27	0.55	0.77	-1.28	-2.25	1.12	0.55	5.76	7.18	1.33	5.15	3.01
CS(=O)(=O)CCN(CC#N)Cc1ccc(-c2ccc3ncnc(Nc4ccc(OCc5cccc(F)c5)c(Cl)c4)c3c2)o1	-1.1	-0.15	-0.89	2.68	5.37	1.91	1.52	-1.56	-0.76	-4.12	-3.72	-0.61	-0.3	0.76	1.23	4.78	9.27	1.11	0.48	0.72
CCn1c(-c2nonc2N)nc2cncc(C(=O)N3CC[C@H](N)C3)c21	7.14	0.29	22.9	6.12	6.32	6.67	5.58	74.1	94.2	9.73	48.2	51.5	78.9	1.81	2.26	5.73	9.11	4.34	10.1	3.11
COc1cc2ncn(-c3cc(O[C@H](C)c4ccccc4Cl)c(C(N)=O)s3)c2cc1OC	17.8	1.62	5.27	3.66	6.72	6.57	12.9	1.15	3.93	0.26	0.96	2.36	12.4	2.09	4.22	12.6	53.1	10.9	24.8	3.11
COC(=O)Nc1nc2cc(Oc3cccc(NC(=O)Nc4cc(C(F)(F)F)ccc4F)c3)ccc2[nH]1	0.86	0.12	0.57	2.73	2.22	-0.89	-1.83	-0.25	0.39	-0.3	0.76	0.14	0.51	-0.26	-2.14	0.37	2.51	-0.54	3.76	
Nc1ncnc2occ(-c3ccc(NC(=O)Nc4cc(C(F)(F)F)cc(C(F)(F)F)c4)cc3)c12	0.58	0.36	-1.29	1.04	2.55	1.7	-1.63	0.69	0.66	0.17	0.27	-1.29	-2.53	0.61	0.59	1.96	2.47	3.48	4.42	-0.65
COC(=O)Nc1nc2cc(Oc3ccc(NC(=O)Nc4cccc(C(=O)O)c4)cc3)ccc2[nH]1	0.87	0.9	1.66	-0.77	11.2	1.36	4.11	-0.3	0.62	-4.42	-2.76	1.29	3.84	0.42	1	3.75	1.25	-0.04	2.04	0.81
CC1=C(C(=O)Nc2ccc3[nH]ncc3c2)C(c2ccc3ccccc3c2)CC(=O)N1 (centres undefined)	0.34	-0.4	-1.53	2.21	1.29	2.37	1.22	0.24	-0.93	0.51	0.77	-0.19	0.74	0.65	1.3	4.02	1.28	5.77	4.09	-1.92
CS(=O)(=O)CCNCc1ccc(-c2ccc3ncnc(Nc4ccc(OCc5ccccc5)c(Cl)c4)c3c2)o1	3.76	0.71	0.11	1.63	6.13	-1.65	-2.44	0.36	1.78	-0.34	0.98	0.47	1.74	0.46	0.34	1.53	4.15	-3.07	-4.01	0.47
CCn1c(-c2nonc2N)nc2cnc(Oc3cccc(NC(=O)c4ccc(OCCN5CCOCC5)cc4)c3)cc21	11	-1.22	-0.7	-3.59	6.37	3.34	1.77	0.47	10.4	-0.49	0.68	-1.8	2.09	0.82	1.44	4.8	10.1	8.55	13.8	0.71
